# Source: the antibiotic and cytotoxicity screens of Wong et al. (2023)
# Screen size: about 39,000 compounds; about 3,300 (8.5%) were called active. For the sample, actives were picked, then their nearest neighbours and some compounds at random.
# System: HepG2
# Assay: cytotoxicity call (relative viability < 0.9)
# Settings: 10 µM
row,Compound,cytotoxicity call
1,Oc1ccc(Cl)c2cccnc12 [listing 1 of 2 here],active
2,C[C@@H]1CCCCO[C@H](CN(C)S(=O)(=O)c2ccc(F)cc2)[C@@H](C)CN([C@@H](C)CO)C(=O)c2cc(NC(=O)Cc3ccccc3)ccc2O1,active
3,COc1ccc(S(=O)(=O)N(C)C[C@@H]2OCCCC[C@@H](C)Oc3ccc(NS(=O)(=O)c4ccc(Cl)cc4)cc3C(=O)N([C@@H](C)CO)C[C@H]2C)cc1,active
4,C[C@@H]1CN([C@@H](C)CO)C(=O)Cc2cc(NC(=O)Nc3ccc(C(F)(F)F)cc3)ccc2O[C@H]1CN(C)C(=O)Nc1ccc(F)cc1,inactive
5,C[C@@H]1CCCCO[C@@H](CN(C)Cc2ccccc2)[C@@H](C)CN([C@@H](C)CO)C(=O)c2cc(NC(=O)NC3CCCCC3)ccc2O1,active
6,O=C([C@@H]1[C@@H](CO)[C@@H]2Cn3c(cccc3=O)[C@@H]2N1CC1CCCC1)N1CCOCC1,inactive
7,C[C@@H]1CN([C@H](C)CO)C(=O)c2cc(NC(=O)CCC(F)(F)F)ccc2O[C@@H](C)CCCCO[C@H]1CN(C)C(=O)Nc1cccc2ccccc12,active
8,COc1ccc(CN(C)C[C@@H]2Oc3ccc(NC(=O)Nc4ccc(C(F)(F)F)cc4)cc3C(=O)N([C@@H](C)CO)C[C@H]2C)cc1,active
9,CC[C@@H]1OC(=O)C[C@@H](O)[C@H](C)[C@@H](O[C@@H]2O[C@H](C)[C@@H](O)[C@H](N(C)C)[C@H]2O)[C@@H](CCN2C[C@H](C)C[C@H](C)C2)C[C@@H](C)C(=O)/C=C/C(C)=C\[C@@H]1CO[C@@H]1O[C@H](C)[C@@H](O)[C@@H](OC)[C@H]1OC,inactive
10,O=C(O)CNc1ncccc1O,inactive
11,CCNc1nc(NCC)nc(OCC#N)n1,inactive
12,C[C@@H]1CCCCO[C@H](CN(C)S(=O)(=O)c2ccc(Cl)cc2)[C@H](C)CN([C@H](C)CO)C(=O)c2cc(NS(=O)(=O)c3cccs3)ccc2O1,inactive
13,Cc1ccc(S[C@]2(C(=O)NCCCN(C)C)CC(=O)N(C3Cc4ccccc4C3)[C@@H]2c2ccc(CO)cc2I)cc1,inactive
14,COc1ccc(S(=O)(=O)N(C)C[C@@H]2Oc3ncc(C#CCN(C)C)cc3C(=O)N([C@H](C)CO)C[C@@H]2C)cc1,inactive
15,COc1ccc(S(=O)(=O)N(C)C[C@@H]2Oc3ccc(NC(=O)Cn4cnnn4)cc3CC(=O)N([C@H](C)CO)C[C@@H]2C)cc1,inactive
16,COC(=O)[C@H]1[C@H](CO)[C@H]2Cn3c(cccc3=O)[C@H]2N1C(=O)C1CC1,inactive
17,C[C@@H]1CCCCO[C@@H](CN(C)Cc2ccncc2)[C@H](C)CN([C@H](C)CO)C(=O)c2cc(NC(=O)Nc3ccc4c(c3)OCO4)ccc2O1,inactive
18,C[C@@H]1CN([C@H](C)CO)C(=O)c2cc(NC(=O)c3ccncc3)ccc2O[C@@H](C)CCCCO[C@H]1CN(C)S(=O)(=O)c1cn(C)cn1,inactive
19,C[C@@H]1CN([C@H](C)CO)C(=O)c2cc(NC(=O)Nc3ccccc3)ccc2O[C@H]1CN(C)C(=O)Nc1ccc(C(F)(F)F)cc1,inactive
20,C[C@@H]1CN([C@@H](C)CO)C(=O)c2cc(NC(=O)Nc3ccc(F)cc3)ccc2O[C@@H](C)CCCCO[C@H]1CN(C)Cc1ccc(C(F)(F)F)cc1,active
21,C[C@@H]1CCCCO[C@@H](CN(C)Cc2ccc(C(=O)O)cc2)[C@@H](C)CN([C@H](C)CO)C(=O)c2cc(NC(=O)C3CCCCC3)ccc2O1,inactive
22,CN(C)Cc1cn(CC[C@H]2CC[C@@H](NS(=O)(=O)c3ccccc3)[C@@H](CO)O2)nn1,inactive
23,C[C@H]1CN([C@@H](C)CO)C(=O)c2cc(Br)cnc2O[C@@H]1CN(C)S(=O)(=O)c1cn(C)cn1,inactive
24,C[C@@H]1CN([C@@H](C)CO)C(=O)c2cc(NS(=O)(=O)c3ccc(F)cc3)ccc2O[C@@H](C)CCCCO[C@@H]1CN(C)Cc1ccc(C(F)(F)F)cc1,inactive
25,Cc1cccc(S(=O)(=O)N2C[C@H](O)COC[C@H]3O[C@H](CC(=O)NCCCN4CCOCC4)CC[C@@H]32)c1,inactive

row,Compound,cytotoxicity call
1,COc1cc2c3cc1Oc1cc(ccc1O)C[C@@H]1c4c(cc(OC)c(O)c4Oc4ccc(cc4)C[C@@H]3N(C)CC2)CC[N+]1(C)C,inactive
2,C[C@H](CO)N1C[C@H](C)[C@@H](CN(C)C(=O)NC2CCCCC2)Oc2ccc(NC(=O)Nc3ccc(C(F)(F)F)cc3)cc2CC1=O,inactive
3,COc1cc2c(c3ccccc13)OC(C)(C)C=C2,inactive
4,Cc1[nH]c(/C=C2\C(=O)Nc3ccc(S(=O)(=O)Cc4c(Cl)cccc4Cl)cc32)c(C)c1C(=O)N1CCC[C@@H]1CN1CCCC1,active
5,C[C@@H]1CCCCO[C@H](CN(C)Cc2ccc3c(c2)OCO3)[C@@H](C)CN([C@@H](C)CO)C(=O)c2cc(NC(=O)NC3CCCCC3)ccc2O1,active
6,Nc1nc(N)c2nc(CNc3ccc(C(=O)NC(CCC(=O)O)C(=O)O)cc3)cnc2n1 (centres undefined),active
7,CO[C@H]1CN(C)C(=O)c2ccc(NC(=O)C3CCOCC3)cc2OC[C@@H](C)N(Cc2cccnc2)C[C@H]1C,inactive
8,COCC(=O)Nc1ccc2c(c1)C(=O)N(C)C[C@H](OC)[C@H](C)CN(C(=O)Cc1cccnc1)[C@@H](C)CO2,inactive
9,C[C@H](O)C#Cc1ccc2c(c1)O[C@@H](CN(C)C)[C@@H](C)CN([C@@H](C)CO)S2(=O)=O,inactive
10,C[C@H]1CCCCO[C@@H](CN(C)S(=O)(=O)c2ccc(Cl)cc2)[C@@H](C)CN([C@@H](C)CO)C(=O)c2cc(NS(=O)(=O)c3ccc(Cl)cc3)ccc2O1,inactive
11,COc1ccc(CN(C)C[C@@H]2Oc3c(NS(=O)(=O)c4cn(C)cn4)cccc3C(=O)N([C@@H](C)CO)C[C@@H]2C)cc1,inactive
12,COC(=O)[C@H]1C2C(=O)N(C3CC3)C[C@]23C=C[C@H]1O3 (some centres undefined),inactive
13,C[C@H](CO)N1C[C@H](C)[C@H](CN(C)Cc2ccc(Cl)c(Cl)c2)OCCCC[C@H](C)Oc2ccc(NS(=O)(=O)c3ccc(F)cc3)cc2C1=O,inactive
14,C[C@@H]1CN([C@@H](C)CO)C(=O)c2c(c3ccccc3n2C)-c2ccccc2CO[C@@H]1CN(C)Cc1cccc(C(=O)O)c1,inactive
15,Oc1ccc(Cl)c2cccnc12 [listing 2 of 2 here],active
16,C[C@H]1CN([C@@H](C)CO)C(=O)c2cc(NC(=O)c3ccncc3)ccc2O[C@H]1CN(C)Cc1ccc(Oc2ccccc2)cc1,inactive
17,COc1ccccc1NC(=O)N(C)C[C@H]1Oc2ncc(C#CCN(C)C)cc2C(=O)N([C@H](C)CO)C[C@H]1C,inactive
18,C=CC(=O)Nc1ccccc1[C@@H](CCc1ccc(OC)c(OC)c1)OC(=O)[C@@H]1CCCCN1C(=O)C(=O)C(C)(C)CC,inactive
19,Cc1ccc(S(=O)(=O)Nc2ccc3c(c2)C(=O)N([C@H](C)CO)C[C@H](C)[C@@H](CN(C)Cc2ccc(C(F)(F)F)cc2)O3)cc1,inactive
20,COc1ccc(CN(C)C[C@H]2Oc3c(NC(=O)Nc4ccc(C(F)(F)F)cc4)cccc3C(=O)N([C@H](C)CO)C[C@@H]2C)cc1,inactive
21,C[C@H](CO)N1C[C@H](C)[C@H](CN(C)C(=O)Nc2cccc3ccccc23)Oc2ccc(NC(=O)Cc3cn(C)c4ccccc34)cc2C1=O,inactive
22,C[C@H](CO)N1C[C@H](C)[C@@H](CN(C)S(=O)(=O)c2ccc(Cl)cc2)OCCCC[C@H](C)Oc2ccc(NS(=O)(=O)c3cccs3)cc2C1=O,inactive
23,CCN1CCN(C2=C(NS(=O)(=O)c3ccc(Br)cc3)C(=O)c3ccccc3C2=O)CC1,active
24,Cc1ccc2c(N)[nH]nc2n1,inactive
25,C[C@@H]1CN([C@H](C)CO)C(=O)c2cccc(NC(=O)Nc3cccc4ccccc34)c2O[C@H]1CN(C)C(=O)Nc1ccc2c(c1)OCO2,inactive

row,Compound,cytotoxicity call
1,Nc1cccc(-n2cc(CCC(=O)NO)nn2)c1,inactive
2,C[C@H]1CN([C@@H](C)CO)C(=O)CCCn2cc(nn2)CO[C@@H]1CN(C)C(=O)Nc1ccnc(N2CCOCC2)c1,inactive
3,C[C@H]1CCCCO[C@H](CN(C)C(=O)NC2CCCCC2)[C@@H](C)CN([C@@H](C)CO)C(=O)c2cc(NC(=O)Nc3ccccc3)ccc2O1,active
4,C[C@@H]1CN([C@@H](C)CO)C(=O)c2cc(Br)cnc2O[C@H]1CN(C)C(=O)CCN1CCCCC1,inactive
5,CO[C@@H]1CN(C)C(=O)c2ccc(NC(=O)C3CC3)cc2OC[C@@H](C)N(C(=O)C2CCOCC2)C[C@@H]1C,inactive
6,C[C@H]1CN([C@@H](C)CO)C(=O)c2cc(NS(=O)(=O)c3ccc(F)cc3)ccc2O[C@@H]1CN(C)S(=O)(=O)c1ccc(F)cc1,inactive
7,CO[C@H]1O[C@H](CO)[C@@H](OC(=O)c2ccc(Br)cc2)[C@@H]2OC(=O)[C@@H](Cc3ccccc3)C/C=C/C[C@H](Cc3ccccc3)C(=O)O[C@@H]12,inactive
8,COc1ccc(NC(=O)Nc2ccc3c(c2)CC(=O)N([C@@H](C)CO)C[C@@H](C)[C@@H](CN(C)C(=O)Nc2ccc(C(F)(F)F)cc2)O3)cc1,inactive
9,C[C@@]1(c2ccc3c(c2)OCCO3)NC(=O)NC1=O,inactive
10,Clc1ccc(CSC(Cn2ccnc2)c2ccc(Cl)cc2Cl)cc1.O=[N+]([O-])O (centres undefined),active
11,O=C(C[C@H]1C=C[C@@H](NC(=O)CN2CCOCC2)[C@@H](CO)O1)NCc1cccc(F)c1,inactive
12,C[C@@H]1CN([C@H](C)CO)C(=O)c2cccc(NC(=O)Nc3cccc4ccccc34)c2O[C@@H]1CN(C)S(=O)(=O)c1ccccc1,inactive
13,C[C@H]1CCCCO[C@H](CN(C)Cc2ccc3c(c2)OCO3)[C@@H](C)CN([C@@H](C)CO)C(=O)c2cc(NS(=O)(=O)c3ccc(F)cc3)ccc2O1,inactive
14,C[C@H]1CN([C@@H](C)CO)C(=O)c2cc(NS(=O)(=O)c3ccc(F)cc3)ccc2O[C@@H]1CN(C)Cc1ccc(Oc2ccccc2)cc1,inactive
15,CCCNC(=O)C[C@H]1CC[C@@H]2[C@@H](COc3ccc(NC(=O)c4ccc5c(c4)OCO5)cc3C(=O)N2C)O1,active
16,C[C@@H]1CN([C@H](C)CO)C(=O)Cc2cc(NC(=O)Cn3cnnn3)ccc2O[C@H]1CN(C)Cc1ccc(Cl)c(Cl)c1,inactive
17,COc1ccc2cc1Oc1ccc(cc1)CC1c3cc(c(OC)cc3CCN1C)Oc1c(OC)c(OC)cc3c1C(C2)N(C)CC3 (centres undefined),inactive
18,Cl.N=C(N)NCCCC(N)C(=O)O (centres undefined),inactive
19,CCS(=O)(=O)Nc1ccc2c(c1)C(=O)N(C)[C@@H]1CC[C@@H](CC(=O)N[C@@H]3CCN(Cc4ccccc4)C3)O[C@@H]1CO2,inactive
20,C[C@H](CO)N1C[C@H](C)[C@H](CN(C)S(=O)(=O)c2cn(C)cn2)OCc2ccccc2-c2ccccc2C1=O,inactive
21,Cc1c(C)n2c3c(=O)n(C)c(=O)n(C)c3nc2n1CCO,inactive
22,C[C@H](CO)N1C[C@H](C)[C@@H](CN(C)Cc2ccccc2)Oc2c(NC(=O)c3cnccn3)cccc2C1=O,inactive
23,Cc1noc(C)c1NC(=O)N(C)C[C@H]1OCCCC[C@H](C)Oc2ccc(NS(=O)(=O)c3ccccc3)cc2C(=O)N([C@@H](C)CO)C[C@@H]1C,inactive
24,C[C@H](CO)N1C[C@H](C)[C@H](CN(C)S(=O)(=O)c2cccs2)Oc2ncc(-c3ccc(F)cc3)cc2C1=O,inactive
